Laboratory results taken from PubChem BioAssay AID1508600 (Functional Genomics Laboratory (NCATS/FGL), 2020).
The whole screen tested about 53,000 sequences, of which about 3,700 (7%) were called active.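 The calls were made as follows: active = gene knockdowns whose robust z-score for IL-1 alpha signal is at least 2 or at most -2, so actives lie on both sides; inactive = the rest.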 The sample as a whole holds a higher share of actives than the screen did.

Assay: Components of the Cytosolic LPS Sensing Pathway: Gene Identification via Genome-wide siRNA Screen;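 also: robust z of the log signal after scaling to non-targeting control siRNA wells of the plate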
Settings: RAW264.7 macrophages, IL-1a HTRF, actives lie on both sides, screened at 100 nM (by protocol), cells primed 5 h with Pam3CSK4 first
Outline: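 RAW264.7; siRNA 100 nM final, RNAiMAX, 48h 37 degrees C; Pam3CSK4 5 h; LipidA + TransIT-TKO 24 h; IL-1a HTRF; CellTiter-Glo viability; robust z vs negative-control median.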

z-score, inactive:
GGAACUGCUCAAGAUCAAGTT against Plagl2 1.92
GGAAGAUGCACAUCUGGACTT against Enoph1 -0.55
GCAUGAUGAUGGAGACCGATT against Sox1 -1.06
GGCUGUUAGAGGAAGAGAUTT against Ube3b 1.64
GGAGGUGGUGUUUAUACCATT against Scrn2 0.728
GGAUCUAAAGCUUGAACCUTT against Pheta1 1.24
GGCUUCUGGUACAUUAUUGTT against Lcn10 -1.23
GGCCCUAAUAGCAACAGGATT against Ubqln2 -1.31
GGAGCUUACAUGGUCCCUATT against Prss37 -0.238
CCAGAAGAACAAGGAAGUATT against Gm6460 -0.914
GGUGGUGAAGCUAAAGCAGTT against Prkaca -1.58
GGGAAGUGACAUAUUCUCGTT against Brf2 -0.277
GGUCUUUCUUCGAGGAGUCTT against Ccdc33 -1.03
GGAGAACAUAAAAAUGGUGTT against Stk39 -0.0786
GGAAGAAAAACAGAGGAGATT against Cts7 -0.877
GGUGUCUGAUUCUAACAUATT against Catsper4 0.589
CGAGAUGAAAUAUACAGAUTT against Trat1 1.12
CCACACUUCCCUUAUUUAATT against Arpc5 1.35
GGUAUGCUCUCUGUUGACUTT against Olfr922 0.472
GGGAUAAGUACUCUGCUAATT against Sorcs3 -0.146
GCUUGUGUUUUAGAGCCGCTT against Mat1a 0.653
GCAACACACUGCUUCCUGGTT against Tmem19 -1.38
GGUUGCGUGUGGUUACUAUTT against Herc4 0.161
GGAACCUAACAGAGAAACATT against Prpsap2 -0.166
CCUCAUGUCUGGCAUCUUGTT against Egr4 -1.7
GGAGAAAUCCCUUCACGGUTT against Mas1 0.449
CGAUAUGUGUUUGUAAUGGTT against Atp6v1d -0.853
GGAGGAGAGGUACAAGAUGTT against Pcyt2 -0.804
GGUCUCCUCCAAGAUGAUGTT against Mettl3 -1.01
CCAUACAUAUAGACAAUCCTT against AY358078 0.796
GGAGACACAAAAGAAGAUATT against Sec14l4 -0.359
GGAAUUUUCUCGAUUUCACTT against Pde6b 1.13
GGGUUCUGCAUGUUGAUUCTT against Chm -0.853
GCAUUGGAACCAUGUGCUGTT against Prss46 -1.59
GGAUUUCUCUGCCUGUACUTT against Gdpgp1 0.37
GGAUAUUGAUGUUUCAAGUTT against Neo1 -0.241
GGGUGUACAGAGGAUCCGATT against Atp2a3 0.187
CCCAUAGCUAAUGAACCAATT against Sntg2 -0.604
CGAAAUUGCUGACUCAGAATT against Arl6ip6 0.549
GGACGGGAUUGAGCCUAUGTT against Eif4e 1.65
GCUGCUACGUGUUCAAGGUTT against Ctss 0.00488
GGAUUCGCCUUUUCUACCGTT against Hoxb2 0.929
GCCCGGAAUAUAUAGCCCUTT against Hdac10 -0.706
CCUAUCAAAUUAAAUGCGCTT against Muc13 -0.6
GCACAUAUCACGCUACCUGTT against Lrrc75b -0.0605
CCCUGUAAAGAUCGAGAAGTT against Zfp296 0.241
GAUUCUCCAUUGCCCAAUGTT against Lce1i 0.0132
GGACAAAUCAGUUCUGCGUTT against Car13 0.105
GGUGUUGAGUUCAAGUCUATT against Dennd11 -0.468
GCCCUGUACCUUUUAGCUUTT against Olfr704 -0.306
CGUUAGUCUGUGAAUGCACTT against Emc10 -0.442
GGGCACAGACAUGUUUGAGTT against Padi3 -1.35
GGUUAAAAGAGGUGAUUAGTT against Mtfp1 1.9
CGAACACUCGUUAAAGAAATT against Krt23 0.247
GGAAAACCUUGGACAGGAGTT against Olfr876 -0.267
GGAAGGAGAGACCAUUGAGTT against Nudt1 -1.48
CCGCAUGAACUUCCUACAGTT against Ugt1a1 1.2
GGCUUUGAACAGGAAAGACTT against Ube2z -0.417

z-score, active:
GCUGUACCCGAAUGAGUUUTT against Mgat2 2.54
GGUGUUGAGAUCCACAAGGTT against Tceanc2 -2.44
GCUUUUGGACUGAAUCUCATT against 2210016L21Rik 2.78
GGAGGCUCUACUUUUGUAGTT against Olfr611 -2.16
CCUACUUUGGACUCUUUCATT against Tnfsf12 -2.25
GGAACUGCUAAUCAACCAUTT against Zmynd10 -2.14
GCCCUACCAAAGACACUAGTT against Lrch4 -2.31
CGAAAUCAGAACCUGGGAATT against Hacd3 2.73
GGUUCCCUUUUUCAUCUAATT against 4632433K11Rik 3.08
GGUGCAUUUUGUCUAUGAUTT against Lamp5 -2.04
